# Test results from PubChem BioAssay (NCATS).
# Inconclusive results are not listed. Where a call stands in place of a potency, no number is given. The source made the active and inactive calls. Unless noted, the call rests on the fitted dose curve; in most records, active means well fitted curve in the direction sought with a large enough effect; inconclusive means small, poorly fitted or top-dose-only effect, or another doubt; inactive means no such curve, though single readings can be large; an effect the other way counts as inactive or inconclusive.
# Columns and labels:
# [1] = Primary qHTS for inhibitors of MERS-S pseudo-typed particle cell entry (AID 1479149; calls by dose curve; further: nearly all actives have a fitted effect of over 60% in size); settings: outcome: dose series up to 57.1 µM unless noted
# [2] = Primary qHTS for Vero E6 cytotoxicity: counterscreen for inhibitors of SARS-S pseudo-typed particle cell entry (AID 1479150; calls by dose curve)
# [3] = target: Cytochrome P450 2D6 (Homo sapiens) (UniProt P10635); test: Cytochrome P450 family 2 subfamily D member 6 (CYP2D6) small molecule antagonists: luciferase biochemical (cell-free) qHTS assay (AID 1645840; active means well fitted curve in the direction sought with a large enough effect in the repeat runs; an effect the other way counts as inactive or inconclusive; further: series mostly up to about 57 µM; nearly all actives have a fitted effect of over 55% in size)
# Outline: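 P450-Glo luminescent screen: recombinant CYP2D6 enzyme–proluciferin substrate mix preincubated with compound 10 min at room temperature, then NADPH regeneration added for 1 h at room temperature. Detection reagent added for 20 min; luciferin light read as relative luminescence units.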
# [4] = target: Cytochrome P450 2C9 (Homo sapiens) (UniProt P11712); test: Cytochrome P450 family 2 subfamily C member 9 (CYP2C9) small molecule antagonists: luciferase biochemical (cell-free) qHTS assay (AID 1645842; active means well fitted curve in the direction sought with a large enough effect in the repeat runs; an effect the other way counts as inactive or inconclusive; further: potency means the concentration at half of the fitted maximal effect; nearly all actives have a fitted effect of over 55% in size)
# Outline: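 Luminescence, after 20 min with luciferin detection reagent, reflected CYP2C9 turnover during a 1 h NADPH-driven reaction at 37C. Enzyme-substrate mix contained 0.4% bovine serum albumin and was preincubated with compound 10 min at room temperature.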
# [5] = Cytotoxicity counterscreen for inhibitors of SARS-CoV-2 cell entry (AID 1645845; calls by dose curve; further: nearly all actives have a fitted effect of over 50% in size); settings: outcome: dose series up to 57.1 µM unless noted
# Outline: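 HEK293-ACE2 cells (Expi293F stably expressing human ACE2) seeded overnight, then compound for 1 h plus 48 h at 37C. Viability as ATP content by luminescence; normalized to wells with cells and media-only wells.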
# [6] = Confirmatory qHTS for VERO E6 Cytotoxicity Assay: Counterscreen for SARS-CoV-2 CPE Assay (AID 1508605; calls by dose curve; further: series mostly up to about 20 µM; nearly all actives have a fitted effect of over 60% in size)
# [7] = Confirmatory qHTS for activators (rescue) of SARS-CoV-2 Cytopathic Effect (CPE) (AID 1508606; calls by dose curve; further: nearly all actives have a fitted effect of over 70% in size)
# [8] = target: Calcium and integrin-binding protein 1 (Homo sapiens) (UniProt Q99828); test: Primary qHTS for Identification of Calcium Integrin Binding Protein 1 (CIB1) Competitor (AID 1508620);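 further: GST tagged CIB1 binding a fluorescein labelled alphaIIb integrin peptide tracer; top concentration of the series differs between compounds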
# Outline: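 Fluorescence polarization competition: GST-tagged CIB1 (1 uM final) preincubated with compound 15 min at room temperature, then FITC-labelled alphaIIb peptide (100 nM final) added. After 15 min at room temperature, polarization read at Ex 480/Em 540.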
# [9] = Primary qHTS for small molecule stabilizers of the endoplasmic reticulum resident proteome: Secreted ER Calcium Modulated Protein (SERCaMP) assay (AID 1508630)
# Outline: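 GLuc-SERCaMP-expressing SH-SY5Y cells, pretreated 16 h with compound, are challenged with thapsigargin to empty ER calcium stores; after 4 h, coelenterazine is added directly to the medium and luminescence is imaged.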
# [10] = Confirmatory qHTS to identify inhibitors of SARS-CoV-2 cell entry (AID 1645844; calls by dose curve; further: potency means the concentration at half of the fitted maximal effect; nearly all actives have a fitted effect of over 45% in size); settings: SARS-CoV-2 pseudotyped particle cell entry, luciferase
# Outline: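 HEK293-ACE2 cells were pretreated 1 h with compound, then infected with MLV-based pseudoparticles bearing C-terminally truncated Wuhan-Hu-1 spike for 48 h at 37C; luciferase luminescence normalized to spike PP and bald PP wells.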
# [11] = Primary qHTS for inhibitors of La Crosse Virus (LACV) - induced cell death in SH-SY5Y cells (AID 1508616);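 further: top concentration of the series differs between compounds; higher means more rescue of cells from virus-induced death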
# Outline: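 SH-SY5Y cells (6000/well) plated 24 h, then given compounds by pin transfer and LACV at 0.01 MOI for 6 days at 37C. Viability measured by ATPLite luminescence, normalized to infected DMSO and uninfected DMSO.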
# [12] = target: Calcium and integrin-binding protein 1 (Homo sapiens) (UniProt Q99828); test: Validation qHTS for Identification of Calcium Integrin Binding protein 1 (CIB1) Competitor (AID 1508618)
# Outline: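 CIB1-GST (1 uM final) in 5 mM HEPES pH 7.4, 125 mM NaCl, 5 mM CaCl2, 0.01% Tween20 was preincubated 15 min at room temperature with compound (up to 114 uM), then FITC-alphaIIb peptide (100 nM) added for 15 min; fluorescence polarization read.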
# Papain (Carica papaya) = Papain (Carica papaya) (UniProt P00784); test: Primary qHTS assay for inhibitors of the protease papain (AID 1645873);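 further: papain turnover of Z-FR-AMC read as the AMC fluorescence gain over 10 min; series mostly up to about 50 µM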
# [13] = Confirmatory qHTS for small molecule stabilizers of the endoplasmic reticulum resident proteome: Secreted ER Calcium Modulated Protein (SERCaMP) assay (AID 1508628); further: series mostly up to about 76 µM; nearly all actives have a fitted effect of over 40% in size
# Outline: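 SH-SY5Y cells stably expressing GLuc-SERCaMP, treated 16 h with compound (primary 1.53, 7.67, 38.3 uM; confirmation 11 concentrations, up to 76.6 uM), then 100 nM thapsigargin for 4 h. Secreted Gaussia luciferase in medium read by coelenterazine luminescence.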
# Sequence of Papain (Carica papaya) (P00784 whole entry, looked up): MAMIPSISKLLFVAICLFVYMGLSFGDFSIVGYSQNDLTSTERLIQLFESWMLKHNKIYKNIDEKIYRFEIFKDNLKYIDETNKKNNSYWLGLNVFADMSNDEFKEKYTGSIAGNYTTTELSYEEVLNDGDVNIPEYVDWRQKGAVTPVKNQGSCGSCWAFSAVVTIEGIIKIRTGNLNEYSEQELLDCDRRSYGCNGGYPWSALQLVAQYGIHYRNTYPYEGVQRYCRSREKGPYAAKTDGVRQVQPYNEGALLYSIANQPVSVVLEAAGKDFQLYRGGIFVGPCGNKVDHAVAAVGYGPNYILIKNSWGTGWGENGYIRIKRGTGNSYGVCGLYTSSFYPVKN
# Sequence of Calcium and integrin-binding protein 1 (Homo sapiens) (Q99828 whole entry, looked up): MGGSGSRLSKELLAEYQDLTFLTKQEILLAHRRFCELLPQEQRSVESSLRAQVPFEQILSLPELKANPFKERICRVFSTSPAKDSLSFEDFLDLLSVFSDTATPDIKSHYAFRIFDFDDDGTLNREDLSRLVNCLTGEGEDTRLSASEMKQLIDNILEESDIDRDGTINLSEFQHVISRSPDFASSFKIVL
# Sequence of Cytochrome P450 2C9 (Homo sapiens) (P11712 whole entry, looked up): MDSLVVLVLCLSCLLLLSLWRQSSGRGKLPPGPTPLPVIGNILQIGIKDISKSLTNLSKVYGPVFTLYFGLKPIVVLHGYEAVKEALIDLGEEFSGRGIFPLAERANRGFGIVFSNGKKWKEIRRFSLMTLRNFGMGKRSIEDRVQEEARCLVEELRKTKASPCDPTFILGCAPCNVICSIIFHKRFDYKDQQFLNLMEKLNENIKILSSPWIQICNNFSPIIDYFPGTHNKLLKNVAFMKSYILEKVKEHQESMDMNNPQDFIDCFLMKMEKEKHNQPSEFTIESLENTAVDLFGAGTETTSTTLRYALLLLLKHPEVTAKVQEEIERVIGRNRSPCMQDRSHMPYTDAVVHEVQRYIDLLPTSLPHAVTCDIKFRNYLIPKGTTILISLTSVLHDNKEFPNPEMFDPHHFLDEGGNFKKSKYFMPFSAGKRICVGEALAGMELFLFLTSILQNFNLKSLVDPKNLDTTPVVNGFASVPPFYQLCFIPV
# Sequence of Cytochrome P450 2D6 (Homo sapiens) (P10635 whole entry, looked up): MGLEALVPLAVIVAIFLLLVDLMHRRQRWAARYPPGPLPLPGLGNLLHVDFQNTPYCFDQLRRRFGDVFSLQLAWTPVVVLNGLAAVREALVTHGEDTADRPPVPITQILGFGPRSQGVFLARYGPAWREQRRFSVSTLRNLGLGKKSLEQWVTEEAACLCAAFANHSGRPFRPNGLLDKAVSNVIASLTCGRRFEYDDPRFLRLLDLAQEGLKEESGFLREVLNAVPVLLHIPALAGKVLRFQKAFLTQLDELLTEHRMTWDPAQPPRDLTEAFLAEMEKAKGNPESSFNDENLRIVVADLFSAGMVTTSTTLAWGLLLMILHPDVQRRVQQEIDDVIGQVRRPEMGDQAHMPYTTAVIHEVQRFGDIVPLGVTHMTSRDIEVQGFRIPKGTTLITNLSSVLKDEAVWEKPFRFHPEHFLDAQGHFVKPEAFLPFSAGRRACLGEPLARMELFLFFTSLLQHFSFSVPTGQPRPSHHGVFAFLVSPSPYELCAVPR
smiles,measurement,setting,value
CC1CCC(C(C)C)C(OC(=O)c2ccccc2N)C1 (stereo not drawn),outcome,[1],inactive
same,Potency,[2],inactive
same,Potency,[3],inactive
same,Potency,[4],2.68 µM (active)
same,outcome,[5],inactive
CCNC1(c2cccs2)CCCCC1=O (stereo not drawn),outcome,[1],inactive
same,Potency,[2],inactive
same,outcome,[5],inactive
CC[C@H]1CN2CC[C@H]1C[C@@H]2[C@@H](O)c1ccnc2ccc(OC)cc12,outcome,[6],inactive
same,outcome,[7],inactive
same,Potency,[8],inactive
O=c1c2ccccc2[se]n1-c1ccccc1,outcome,[6],inactive
same,outcome,[9],inactive
O=C1C2CC=CCC2C(=O)N1SC(Cl)(Cl)Cl (stereo not drawn),Potency,[4],6.74 µM (active)
same,Potency,[10],15.2 µM (active)
CC[C@H](C)[C@H]1O[C@]2(C=C[C@@H]1C)C[C@@H]1C[C@@H](C/C=C(\C)[C@@H](O[C@H]3C[C@H](OC)[C@@H](O[C@H]4C[C@H](OC)[C@@H](O)[C@H](C)O4)[C@H](C)O3)[C@@H](C)/C=C/C=C3\CO[C@@H]4[C@H](O)C(C)=C[C@@H](C(=O)O1)[C@]34O)O2,Potency,[10],21.5 µM (active)
Cc1o[nH]c(=O)c1CC(N)C(=O)O (stereo not drawn),Potency,[11],inactive
same,Potency,[12],inactive
same,outcome,[9],inactive
same,Potency,Papain (Carica papaya),inactive
C[C@H](N)Cc1cccc(C(F)(F)F)c1,Potency,[11],inactive
same,Potency,[12],inactive
same,outcome,[9],inactive
same,Potency,Papain (Carica papaya),inactive
Cc1cc([C@@H]2CCCN2C)on1,Potency,[11],inactive
same,Potency,[12],inactive
same,outcome,[9],inactive
same,Potency,Papain (Carica papaya),inactive
CC(Cc1ccc(OCC(=O)O)cc1)NCC(O)c1cccc(Cl)c1 (stereo not drawn),Potency,[11],inactive
same,Potency,[12],inactive
same,outcome,[9],inactive
same,Potency,Papain (Carica papaya),inactive
COc1ccc2c(c1O)-c1cccc3c1[C@@H](C2)N(C)CC3,Potency,[11],inactive
same,Potency,[12],inactive
same,outcome,[9],inactive
same,Potency,Papain (Carica papaya),inactive
NNC(=O)c1ccc(O)cc1,Potency,[11],inactive
same,Potency,[12],inactive
same,outcome,[9],inactive
same,Potency,Papain (Carica papaya),inactive
C[C@]12Cc3cn4c(nc3C=C1CCC1C2CC[C@@]2(C)[C@H]1CC[C@@]2(O)C#N)nc1ccccc14 (stereo partly drawn),Potency,[11],inactive
same,Potency,[12],inactive
same,outcome,[9],inactive
NCC(O)c1cc(O)c(O)cc1F (stereo not drawn),Potency,[11],inactive
same,Potency,[12],inactive
same,Potency,[13],inactive
same,Potency,Papain (Carica papaya),inactive
CCN1C[C@@]2(COC)C3[C@@H](OC)C4[C@@H]1C3([C@@H]1C[C@]3(O)[C@H](OC(=O)c5ccccc5)[C@@H]1[C@]4(OC(C)=O)[C@@H](O)[C@@H]3OC)[C@H](OC)C[C@H]2O,Potency,[11],inactive
same,Potency,[12],inactive
same,outcome,[9],inactive
same,Potency,Papain (Carica papaya),inactive
CC(C)NP(=O)(NC(C)C)OP(=O)(NC(C)C)NC(C)C,Potency,[11],inactive
same,Potency,[12],inactive
same,outcome,[9],inactive
same,Potency,Papain (Carica papaya),inactive
CCCN1CCC[C@@H](c2cccc(O)c2)C1,Potency,[11],inactive
same,Potency,[12],inactive
same,outcome,[9],inactive
same,Potency,Papain (Carica papaya),inactive
CC(C)(C)c1o[nH]c(=O)c1CC(N)C(=O)O (stereo not drawn),Potency,[11],inactive
same,Potency,[12],inactive
same,outcome,[9],inactive
same,Potency,Papain (Carica papaya),inactive
